IL-1B inflam inh – qHTS for Inhibitors of Inflammasome Signaling: IL-1-beta AlphaLISA Primary Screen; activity change, % at 57.5 µM; THP-1 LPS/ATP IL-1B secretion, AlphaLISA, 16 h; stronger effect = lower value; hit rate 4.7% among 360,000; in the data active means activity change below about -50%; inconclusive means mostly about -30% to -49%; further: on the % scale 0 is the no-effect control and ±100 the full control effect
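Secreted IL-1B measured by AlphaLISA bead assay after 16 h compound exposure of THP-1 cells; compounds (final up to 57.5 uM) added 1 h before LPS (250 ng/mL) and ATP (1.25 mM) stimulation; lower signal means less secretion.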
DT40 TDP1 CPT – qHTS for Inhibitors of human tyrosyl-DNA phosphodiesterase 1 (TDP1): qHTS in cells in presence of CPT | hit rate 12% among 420,000 | Potency, µM (doses to about 46.2 µM), without a hit: top-dose activity change, negative = growth inhibition, most hits filed as inhibitors | AID 686979, 2013 | chicken DT40 Tdp1-/-;hTDP1 cells + 20 nM CPT, ATP luminescence, 48 h; further: potency means the concentration at half of the fitted maximal effect; on the % scale 0 is the no-effect control and ±100 the full control effect; nearly all actives have a fitted effect of over 55% in size
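Chicken DT40 Tdp1-/- cells complemented with human TDP1, 400 cells/well, exposed to compounds plus 20 nM camptothecin for at least 48 h at 37 C; viability read as ATP content by CellTiter-Glo luminescence.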
TDP1 inh – qHTS Assay for Inhibitors of Tyrosyl-DNA Phosphodiesterase (TDP1); Tyrosyl-DNA phosphodiesterase 1 (Homo sapiens), Q9NUW8; recombinant TDP1, AlphaScreen DNA substrate cleavage; Potency, µM (series often up to 130 µM), inactives show at the top dose activity change, negative = inhibition, hits mostly inhibitors; hit rate 0.28% among 350,000; AID 485290, 2010; further: potency means the concentration at half of the fitted maximal effect; on the % scale 0 is the no-effect control and ±100 the full control effect; nearly all actives have a fitted effect of over 40% in size
Target sequence (Q9NUW8 whole entry, looked up): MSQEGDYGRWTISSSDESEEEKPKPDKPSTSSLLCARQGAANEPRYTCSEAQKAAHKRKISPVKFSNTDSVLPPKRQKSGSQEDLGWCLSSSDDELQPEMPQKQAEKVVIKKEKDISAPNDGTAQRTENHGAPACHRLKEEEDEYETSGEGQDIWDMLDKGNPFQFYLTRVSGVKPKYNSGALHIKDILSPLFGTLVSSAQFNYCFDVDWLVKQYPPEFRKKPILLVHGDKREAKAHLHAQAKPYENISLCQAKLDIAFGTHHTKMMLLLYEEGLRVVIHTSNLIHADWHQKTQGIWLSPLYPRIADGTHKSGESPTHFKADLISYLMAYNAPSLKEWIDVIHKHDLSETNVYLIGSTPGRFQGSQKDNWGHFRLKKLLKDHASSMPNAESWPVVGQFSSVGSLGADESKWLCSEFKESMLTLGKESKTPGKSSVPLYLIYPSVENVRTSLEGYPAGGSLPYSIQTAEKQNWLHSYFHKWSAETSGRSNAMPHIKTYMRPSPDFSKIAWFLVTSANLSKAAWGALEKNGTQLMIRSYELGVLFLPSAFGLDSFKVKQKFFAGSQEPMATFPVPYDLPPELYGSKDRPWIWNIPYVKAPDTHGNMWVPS
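Here, a 5' biotin and 3' phosphotyrosine-FITC DNA oligonucleotide reports Tdp1 activity: intact substrate bridges AlphaScreen beads, while cleavage leaves a 3' phosphate and drops signal. All incubations at room temperature.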
TGFb inhibitor – qHTS for Inhibitors of TGF-b; HepG2 CAGA-GFP TGF-b/SMAD3 reporter, GFP fluorescence, 18 h; TGF-beta stimulated, 500 pg/mL final; Potency, µM (titrated, usually from 46.1 µM), without a hit: top-dose activity, negative = inhibition, most hits filed as inhibitors; hit rate 1.2% among 410,000; AID 588855, 2011; further: potency means the concentration at half of the fitted maximal effect; on the % scale 0 is the no-effect control and ±100 the full control effect; nearly all actives have a fitted effect of over 65% in size
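Per well, imaged GFP fluorescence of HEPG2 CAGA-GFP cells gives the signal; cells get compound, then TGF-beta (500 pg/mL final), 18 h at 37 degrees C; %Activity versus -TGF-beta and +DMSO controls.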
DT40 TDP1 no CPT – qHTS for Inhibitors of human tyrosyl-DNA phosphodiesterase 1 (TDP1): qHTS in cells in absence of CPT; DT40 Tdp1-/- hTDP1 cells, no CPT, ATP luminescence, 48 h; Potency, µM (highest dose often 46.2 µM), for the others: top-dose activity change, negative = growth inhibition, most hits filed as inhibitors; hit rate 15% among 420,000; further: potency means the concentration at half of the fitted maximal effect; on the % scale 0 is the no-effect control and ±100 the full control effect; nearly all actives have a fitted effect of over 55% in size
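Cells were dispensed at 400 per well, compounds added by pin tool, plates incubated ≥48 hr at 37 °C, then CellTiter-Glo added for 30 min at room temperature before luminescence reading. Line: DT40 Tdp1-/- complemented with hTDP1; camptothecin omitted.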
HepG2 tox – qHTS for Inhibitors of TGF-b: Cytotox Counterscreen | hit rate 0.76% among 410,000 | Potency, µM (doses to about 46.1 µM), inactives show at the highest dose activity change, negative = cytotoxicity, hits mostly cytotoxic | HepG2 CAGA-GFP viability, ATP luminescence, 18 h; further: potency means the concentration at half of the fitted maximal effect
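HepG2 CAGA-GFP cells (1000/well, DMEM with 1% FBS) received compound, then TGF-beta at 500 pg/mL final, and were incubated 18 hours at 37 degrees C. Viability was read by CellTiter-Glo luminescence. Media-only wells were set as complete cell-killing and DMSO as no toxicity.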
* = called active by the depositor; ? = inconclusive; · = not tested or not shown; [ ] = another dose, or the depositor's remark. This is a sample that favours compounds with a hit; in the whole collection about 19% have one here. Unless noted, the call rests on the fitted dose curve; in most records, active means well fitted curve in the direction sought with a large enough effect; inconclusive means small, poorly fitted or top-dose-only effect, or another doubt; inactive means no such curve, though single readings can be large; an effect the other way counts as inactive or inconclusive.

SMILES	IL-1B inflam inh	DT40 TDP1 CPT	TDP1 inh	TGFb inhibitor	DT40 TDP1 no CPT	HepG2 tox
COc1ccc(CCNC(=O)[C@H](CC(C)C)NC(=O)N2CCn3c2nc2ccccc23)cc1OC	-66*	-64%	6%	?	?	-2%
Cc1cccc(OCCn2c(-c3ccc(Cl)cc3)nc3ccccc3c2=O)c1	·	-10%	·	1%	0%	-9%
O=C(C(=O)N1CCCC1CO)N1CCCC1CO (configuration not stated)	0	13%	1%	-7%	-1%	-4%
O=C(OCCN1CCOCC1)c1ccc(OCCN2CCOCC2)cc1	-11	3%	-1%	9%	-1%	0%
CCCNC(=O)c1cc(C2CCCN(S(=O)(=O)c3cccc4cccnc34)C2)on1 (configuration not stated)	23	16µM*	·	3%	?	-9%
NNc1nc2c(-c3ccc(Cl)cc3)nnn2c2ccccc12	2	10µM*	6%	0%	?	-24%
Cc1ccc(C2=NN(S(=O)(=O)c3ccccc3)C(c3ccccc3O)C2)cc1 (configuration not stated)	0	?	5%	-1%	?	-113%
CNC(=S)N/N=C(\C)c1ccc(Cl)s1	3	2.9µM*	-5%	?	4.6µM*	-22%
Cc1cc(C)nc(SCc2ccc(C(=O)N/N=C/c3ccncc3)cc2)n1	-9	-20%	6%	43%	-23%	12%
CCCCn1nnnc1NCc1cccnc1	-3	8.2µM*	6%	22%	13µM*	-29%
C[N+]1(CCC(=O)c2ccccc2)CCCCC1	6	3.3µM*	0%	?	2.6µM*	-27%
COc1ccc(Cc2cnc(N)nc2N)cc1OC	·	?	4%	13%	?	-4%
COc1ccc(C2OC(=O)CC2C(=O)N2CCN(c3cc(Cl)ccc3C)CC2)cc1OC (configuration not stated)	-3	21µM*	3%	-5%	?	-18%
CCOc1cc(N2CCOCC2)c(OCC)cc1NC(=O)COC(=O)c1ccc(Cl)cc1N	51	5.8µM*	2%	1%	?	-4%
COc1ccc(SCCCn2c(=O)c3c(ncn3C)n(C)c2=O)cc1	7	?	11%	6%	?	-18%
Cc1cc(OCCCCCNCCO)ccc1Cl	-18	15µM*	2%	17%	16µM*	-47%
O=C(NCC1CCCO1)c1ccc(NS(=O)(=O)c2cccs2)cc1 (configuration not stated)	-14	-11%	-6%	-2%	7%	-16%
O=C(N/N=C/c1ccoc1)c1cc(O)cc(O)c1	-3	1%	2.8µM*	2%	-13%	-19%
O=[N+]([O-])c1ccc(-c2cn3nc(-c4ccccc4)c(-c4ccccc4)nc3n2)cc1	·	4%	0%	-15%	?	-29%
COc1ccc(Cl)cc1Cn1c(C)c(C(=O)NCc2ccc(C#N)cc2)sc1=O	-21	23µM*	·	-11%	18µM*	3%
CNc1ncnc2ccc(-c3ccccc3C#N)cc12	·	?	·	·	-4%	·
CSc1cccc(Nc2ccc(S(=O)(=O)N3CCOCC3)cc2[N+](=O)[O-])c1	-29	-15%	8%	-18%	?	-13%

Source: PubChem BioAssay
